High-throughput results (PubChem BioAssay)
Sfp PPTase inh: Sfp phosphopantetheinyl transferase inhibition; AID 1490; Biochemical Sfp PPTase activity, qHTS; 3.5% of 310,000 active; Potency, µM, for inactives: largest response in the series, negative = inhibition, usual class: inhibitors;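 note: the enzyme is Sfp with the accession as filed and its product quenches rhodamine fluorescence; 0% = enzyme reaction without inhibitor and -100% = no enzyme wells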
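After 15 min at room temperature with compound, 15 nM Sfp received 5 uM rhodamine-CoA plus 12.5 uM BHQ-2-ybbR (50 mM Hepes pH 7.6, 10 mM MgCl2). Rate came from the fluorescence difference over 30 min, ex 525/em 598 nm.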
RORgamma inh: inhibitors of mouse ROR gamma transcriptional activity; Drosophila S2 Gal4-RORgamma UAS-luciferase reporter, 20 h; Potency, µM (doses to about 53.6 µM), inactives show at the top dose activity change, negative = inhibition, hits mostly inhibitors; 5.4% of 310,000 active; AID 2551; note: nearly all actives have a fitted effect of over 60% in size
Target sequence (P51450 whole entry, looked up, the tested form may be a part): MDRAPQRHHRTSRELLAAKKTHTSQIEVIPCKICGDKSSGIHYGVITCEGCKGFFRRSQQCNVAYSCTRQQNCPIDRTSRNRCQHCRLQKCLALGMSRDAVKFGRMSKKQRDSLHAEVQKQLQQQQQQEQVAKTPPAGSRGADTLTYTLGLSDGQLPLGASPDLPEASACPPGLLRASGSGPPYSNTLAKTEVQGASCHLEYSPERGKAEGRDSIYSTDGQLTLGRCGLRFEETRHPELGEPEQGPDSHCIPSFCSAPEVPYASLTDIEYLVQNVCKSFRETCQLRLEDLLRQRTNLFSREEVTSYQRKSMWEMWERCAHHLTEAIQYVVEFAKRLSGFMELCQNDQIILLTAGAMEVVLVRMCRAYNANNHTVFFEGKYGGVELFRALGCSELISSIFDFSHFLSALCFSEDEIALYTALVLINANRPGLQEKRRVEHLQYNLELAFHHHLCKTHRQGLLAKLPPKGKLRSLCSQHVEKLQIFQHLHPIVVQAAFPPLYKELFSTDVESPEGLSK
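Schneider cells (Drosophila), stable Gal4 DBD–ROR gamma + UAS-luc; 1 hr cmpd preincubation; Cu2+ induction 700 uM final; 20 hr ambient; luminescence.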
PLK1 PBD block: blocks phosphopeptide binding to human PLK1 polo-box domain; P53350; Plk1 PBD binding of FITC phosphopeptide, fluorescence polarization; Potency, µM, for inactives: max response, negative = inhibition, usual class: inhibitors; 2.8% of 360,000 active; AID 720504; note: series mostly up to about 57 µM; nearly all actives have a fitted effect of over 65% in size
ALDH1A1 inh: inhibitors of human aldehyde dehydrogenase 1A1; Potency, µM (titrated, usually from 75.3 µM), inactives show top-dose activity, negative = inhibition, most hits filed as inhibitors; 7.3% of 220,000 active; Purified ALDH1A1, NADH fluorescence, propionaldehyde substrate; P00352; AID 1030; active = well fitted inhibition curve with a large enough effect, not every such curve was filed as active; inconclusive = small, poorly fitted or top-dose-only effect, or another doubt; inactive = no such curve, though single readings can be large or run the other way;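 note: plate controls were no enzyme wells and a reference inhibitor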
Gal4-VP16 FLuc: counter-screen for ROR gamma inhibitors: Gal4-VP16 reporter | Drosophila S2 Gal4-VP16 UAS-luciferase, luminescence, 20 h | Potency, µM (titrated, usually from 53.6 µM), inactives show at the highest dose activity, negative = inhibition, hits mostly inhibitors | 3.5% of 310,000 active | AID 2546;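 note: Gal4-VP16 expression switched on by copper sulfate through the metallothionein promoter; nearly all actives have a fitted effect of over 50% in size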
* hit, by the source's call; ? = inconclusive; nt = no result given; [ ] = dose if it differs, or a comment. Compounds with a hit are over-represented: about 12% of the library has one in this group of screens. Unless noted, calls come from the whole dose curve; as a rule, active = well fitted curve in the direction sought with a large enough effect; inconclusive = small, poorly fitted or top-dose-only effect, or another doubt; inactive = no such curve, though single readings can be large; an effect the other way counts as inactive or inconclusive. Unless noted, % is set by controls: 0 for no effect and ±100 for the full control effect; potency is the fitted concentration of half-maximal effect.

SMILES	Sfp PPTase inh	RORgamma inh	PLK1 PBD block	ALDH1A1 inh	Gal4-VP16 FLuc
CC1CC(C)CN(c2cc(N(C)CCO)c([N+](=O)[O-])c3nonc23)C1 (stereo not drawn)	-15%	-2%	-1%	11µM*	-5%
CC(C)(C)S(=O)N1Cc2cc(C(=O)N3CCOCC3)nc(-c3cccc(Br)c3)c2[C@@H]1CCO (stereo partly drawn)	nt	nt	-28%	nt	nt
O=C(Cc1ccccc1)Nc1ccc(NC(=O)c2ccccc2)c(Cl)c1	9%	?	-21%	nt	19%
COCCN(C(=S)Nc1cccc(C)c1C)C(C)c1ccco1 (stereo not drawn)	-4%	11µM*	-3%	13%	?
COc1ccc(C(=O)NC(=S)Nc2ccccc2[N+](=O)[O-])cc1OC	89µM*	7.1µM*	-11%	?	17%
O=C(O)c1cc2c(s1)-c1ccccc1OC2	-16%	-28%	-14%	?	-3%
CC1(C)Cc2ccccc2C(COc2ccccc2)=N1	-10%	?	27µM*	nt	?
COc1ccc(Cl)cc1NC(=O)CC1CCCC1	-2%	8%	1%	nt	-14%
COc1ccc(C(C(=O)NC2CCCC2)N(Cc2cccnc2)C(=O)Cc2cccs2)c(OC)c1 (stereo not drawn)	17%	10µM*	-1%	nt	10%
COc1cc([N+](=O)[O-])ccc1NC(=O)CSc1nc2ccccc2n1-c1ccccc1	-8%	18%	nt	10µM*	-3%
CC(=O)Nc1ccc(S(=O)(=O)NCC(=O)N2CCN(S(=O)(=O)c3cccs3)CC2)cc1	nt	nt	15µM*	nt	nt
COc1ccc(S(=O)(=O)N(C)C[C@@H]2OCc3cnnn3CCCC(=O)N([C@@H](C)CO)C[C@@H]2C)cc1	nt	nt	-6%	nt	nt
CCOC(=O)N1CCN(C(=O)C[C@@H]2C[C@@]3(C(=O)OCC)CCCC=C3N(Cc3ccccc3)C2=O)CC1	nt	nt	-4%	nt	nt
CN(c1ccccc1)S(=O)(=O)c1cccc(C(=O)Nc2nn[nH]n2)c1	-1%	-25%	7%	-5%	4%
CCCCC(=O)N(C)c1c(CC)nc2c(OCc3cccc(Cl)c3)cccn12	nt	nt	-8%	nt	nt
Cc1ccccc1C(=O)N/N=C/c1ccsc1C	2%	17%	3%	-11%	-6%
O=C(NNC(=S)Nc1ccc(C(=O)O)c(O)c1)c1ccncc1	nt	nt	27µM*	nt	nt
S=c1nc[nH]c2c1sc1nc(-c3ccccc3)c3c(c12)CCCC3	0%	16µM*	30µM*	2.5µM*	10µM*
COC(=O)C1=C(C)N(Cc2ccccc2)C2=C(C(=O)c3ccccc3)C(c3ccccc3)[C@@](O)(C(=O)OC)C(=O)N2C1c1ccccc1 (stereo partly drawn)	-1%	1%[10 µM]	nt	-1%[13.5 µM]	-1%[10 µM]
CCc1nc2ccc(C(=O)N(CC)CCN(C)C)cn2c1N(CC)CCOC	nt	nt	-3%	nt	nt
COC(=O)COc1cc(Br)c(/C=C2/SC(=O)N(CC(=O)N3CCCC3)C2=O)cc1OC	-2%	-28%	-7%	20µM*	-1%
Cn1cc(O)nc1NC(=O)Nc1cccc(Cl)c1	3%	?	nt	nt	21%
CCn1c(COc2cccc(C)c2)nnc1SCC(=O)CC(=O)Nc1ccccc1OC	13%	10µM*	-11%	-2%	?
COc1ccccc1-n1c(CNC(=O)c2cccc([N+](=O)[O-])c2C)n[nH]c1=S	15%	12%	3%	-2%	?
OC[C@H](S)CS	2.2µM*	0%[10 µM]	nt	0.1µM*	?
SMILES	Sfp PPTase inh	RORgamma inh	PLK1 PBD block	ALDH1A1 inh	Gal4-VP16 FLuc
O=C(NNC(=S)NC(=O)C12CC3CC(CC(C3)C1)C2)c1ccncc1	-24%	?	-7%	-14%	-1%[0.365 µM]
CCOC(=O)N1CCN(CCC(=O)c2ccc(OC)cc2)CC1	-2%	8%	-20%	0.71µM*	4%
Cc1cccc(NC(=O)CSC2=NN3CCCC(=O)N=C3S2)c1C	4%	21%	-11%	32µM*	-4%
COc1cccc(CNC(=O)c2cc3c(c(-c4cccc(-c5cccc(C#N)c5)c4)n2)[C@H](CCO)N(S(=O)C(C)(C)C)C3)c1 (stereo partly drawn)	nt	nt	3%	nt	nt
Cc1ccc2c(c1Br)/C(=N/N1C(=O)c3ccccc3C1=O)C(=O)N2	-4%	-27%	-19%	0.75µM*	?
Cn1c(SCC(=O)N2CCCC2)nc2ccccc21	4%	25%	8%	?	0%
O=C(Nc1ccccc1Oc1ccccc1)C1CCCC1	-9%	13%	-6%	-1%	-5%
CC1CCCC(NC(=O)CCC(=O)c2ccc(F)cc2)C1C (stereo not drawn)	5%	?	24µM*	16µM*	4%
